# Reference: PubChem BioAssay AID765 (NMMLSC, 2007)
# Unmarked numbers belong to inactive results. Calls of active or inactive are those of the source. Cut-off read from the data, not from the text of the source: active = inhibition above about 31%; inactive = the rest.
# Biological target: N-formyl peptide receptor 2 (Homo sapiens) (UniProt P25090)
# Experiment: FPRL1 fluorescent ligand binding inhibitors, cell-based, flow cytometry, single concentration (AID 765)
# Conditions: FPRL1-expressing cells, active compounds read high; at 5.1 µM unless noted
# N-formyl peptide receptor 2 (Homo sapiens), sequence (P25090 whole entry, looked up): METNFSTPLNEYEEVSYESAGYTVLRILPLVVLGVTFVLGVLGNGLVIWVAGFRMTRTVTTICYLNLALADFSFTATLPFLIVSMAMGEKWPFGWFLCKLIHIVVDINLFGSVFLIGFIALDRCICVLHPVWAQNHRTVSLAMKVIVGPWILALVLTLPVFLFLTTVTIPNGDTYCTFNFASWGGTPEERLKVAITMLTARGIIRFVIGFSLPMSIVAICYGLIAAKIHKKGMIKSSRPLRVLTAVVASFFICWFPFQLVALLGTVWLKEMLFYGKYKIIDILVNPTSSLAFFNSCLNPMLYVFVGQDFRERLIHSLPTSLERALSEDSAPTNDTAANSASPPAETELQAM
row,Compound,inhibition
1,Cc1ccc(-c2cc(C(F)F)nc(N3CCN(Cc4ccccc4)CC3)n2)cc1,-4.2% [at 5.6 µM]
2,CC(N)C(=O)N1CCN(c2nc(-c3ccccc3)c3cc([N+](=O)[O-])ccc3n2)CC1 (configuration not stated),3.9% [at 5.5 µM]
3,COc1ccc(-c2cn3cccnc3n2)cc1NC(=O)Cc1ccccc1,31.2% [at 6.2 µM] (active)
4,Cc1ccc(-c2cc(C(F)F)nc(N3CCN(c4cccc(Cl)c4)CC3)n2)cc1,-3.5% [at 5.4 µM]
5,COc1ccc(-c2cn3cccnc3n2)cc1NC(=O)c1cccc(Cl)c1,25.4% [at 5.9 µM]
6,CC(C)(C)OC(=O)N1CCN(c2nc(-c3ccccc3Cl)c3cc(Br)ccc3n2)CC1,-9.1% [at 4.4 µM]
7,COc1cccc(-c2cc(C(F)(F)F)nc(N3CCN(C(c4ccccc4)c4ccccc4)CC3)n2)c1,-3.9% [at 4.4 µM]
8,O=C(c1ccccc1)N1CCN(c2nc(-c3ccccc3)c3ccccc3n2)CC1,-1.3% [at 5.6 µM]
9,CCOC(=O)N1CCN(c2nc(-c3ccc(Cl)cc3)cc(C(F)(F)F)n2)CC1,-12% [at 5.4 µM]
10,CC(C)(C)OC(=O)N1CCN(c2nc(-c3ccccc3)c3cc([N+](=O)[O-])ccc3n2)CC1,14.7%
11,CCCCOc1ccc(C(=O)Nc2cc(-c3cn4cccnc4n3)ccc2OC)cc1,1.7% [at 5.3 µM]
12,CC(=O)N1CCN(c2nc(-c3ccccc3)c3cc(C)ccc3n2)CC1,5.6% [at 6.4 µM]
13,CC1CCc2nc(N3CCN(Cc4ccccc4)CC3)nc(C(F)(F)F)c2C1 (configuration not stated),-10.7% [at 5.7 µM]
14,O=C(O)CCC(=O)N1CCN(c2nc(-c3ccccc3)c3cc(Br)ccc3n2)CC1,-3.9% [at 4.7 µM]
15,CCCCN1CCN(c2nc(-c3ccccc3)c3cc(C)ccc3n2)CC1,17.2% [at 5.6 µM]
16,CCOC(=O)N1CCN(c2nc(-c3ccc(C)cc3)cc(C(F)F)n2)CC1,1% [at 5.9 µM]
17,O=C(c1cccc(F)c1)N1CCN(c2nc(-c3ccc(F)cc3)cc(C(F)(F)F)n2)CC1,2.3% [at 5 µM]
18,COc1ccc(-c2cc(C(F)(F)F)nc(N3CCN(c4ccccc4)CC3)n2)cc1OC,-5% [at 5 µM]
19,COc1ccc(C2CC(=O)c3cnc(N4CCN(Cc5ccc6c(c5)OCO6)CC4)nc3C2)cc1 (configuration not stated),8% [at 4.7 µM]

row,Compound,inhibition
1,COc1ccc(-c2cc(C(F)(F)F)nc(N3CCN(C(c4ccccc4)c4ccccc4)CC3)n2)cc1OC,25.4% [at 4.2 µM]
2,CCCC(=O)Nc1cccc(-c2cn3cccnc3n2)c1,-2.8% [at 7.9 µM]
3,CCOC(=O)N1CCN(c2nc(-c3ccccc3)c3cc(C)ccc3n2)CC1,3.4% [at 5.9 µM]
4,COc1ccc(-c2cc(C(F)(F)F)nc(N3CCN(c4ccc(F)cc4)CC3)n2)cc1OC,5.4% [at 4.8 µM]
5,CCOC(=O)N1CCN(c2nc(-c3ccc(OC)c(OC)c3)cc(C(F)(F)F)n2)CC1,36.1% (active)
6,COc1ccc(-c2cn3cccnc3n2)cc1NC(=O)C(C)C,25.1% [at 7.2 µM]
7,COc1ccc(-c2cn3cccnc3n2)cc1NC(=O)c1ccccc1Cl,19% [at 5.9 µM]
8,O=C(O)CC1(CC(=O)N2CCN(c3nc(-c4ccccc4Cl)c4cc(Br)ccc4n3)CC2)CCCC1,-5.2% [at 3.9 µM]
9,COc1ccccc1-c1cc(C(F)(F)F)nc(N2CCN(Cc3ccccc3)CC2)n1,14.1% [at 5.2 µM]
10,COc1ccccc1-c1cc(C(F)(F)F)nc(N2CCN(c3ccc(F)cc3)CC2)n1,-8.8%
11,COc1ccc(-c2cn3cccnc3n2)cc1NC(=O)C(C)Oc1ccccc1 (configuration not stated),-8.6% [at 5.7 µM]
12,COc1ccc(-c2cn3cccnc3n2)cc1NC(=O)c1ccc(Br)o1,-10% [at 5.4 µM]
13,Clc1cccc(-c2nc(N3CCN(C4CCCCC4)CC3)nc3c2COc2ccccc2-3)c1,-1.5% [at 4.8 µM]
14,O=C(c1ccccc1Cl)N1CCN(c2nc(-c3ccccc3)c3cc(Cl)ccc3n2)CC1,4.5% [at 4.8 µM]
15,COc1cccc(C(=O)Nc2cc(-c3cn4cccnc4n3)ccc2OC)c1,12.2% [at 5.9 µM]
16,O=C(O)CCCC(=O)N1CCN(c2nc(-c3ccccc3)c3ccccc3n2)CC1,-1.7% [at 5.5 µM]
17,COc1ccc(-c2cc(C(F)(F)F)nc(N3CCN(C)CC3)n2)cc1,-15.1% [at 6.3 µM]
18,CC(=O)N1CCN(c2nc(-c3ccccc3)c3ccccc3n2)CC1,-11.2% [at 6.7 µM]
